Compounds with a hit are over-represented: about 21% of the library has one in this group of screens.
HCV inh: HCV inhibition; Potency, µM (titrated, usually from 41.8 µM), most hits filed as inhibitors; Huh7.5.1 HCVcc-Cre infection, luciferase reporter, 44 h; 340,000 compounds, 3.4% hits; AID 651820
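Whole-lifecycle infectious HCVcc-Cre system; cells 1,000/well, compound then virus (~0.5 moi) added 4 h after plating, 44 h culture. Luciferase read 15 sec following 15 min substrate incubation, room temp.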
Shiga toxin inh: blocks Shiga toxin action in Vero cells; AID 2315; inhibition, % at 38.7 µM; Vero cells, Shiga toxin protein synthesis inhibition reporter; 290,000 compounds, 9.2% hits; in the data active means inhibition mostly above about 28%, no sharp cut-off; inactive means mostly below about 43%
CHX counter: affects cycloheximide protein synthesis inhibition readout, counter-screen | max response, % | 300,000 compounds, 12% hits | cell reporter, cycloheximide protein synthesis inhibition counterscreen | AID 2314; in the data active means max response mostly above about 13%, no sharp cut-off; inactive means mostly below about 14%; further: read at 38.3 µM for the half of the compounds with a filed dose
Pf growth 48h: inhibits P. falciparum growth in the first generation, 48 h. Potency, µM (highest dose often 28.7 µM), usual class: inhibitors. 310,000 compounds, 5.9% hits. P. falciparum luciferase growth in erythrocytes, 48 h
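Luminescence readout; reporter = integrated firefly luciferase in P. falciparum. RBC culture at 2% hematocrit, 0.1% parasitemia final, 37 C/5% CO2; decreased signal taken as growth inhibition.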
AMA1 RON2 block: disrupts binding of P. falciparum AMA1 to RON2; AlphaScreen AMA1-biotinylated RON2 peptide binding; Potency, µM (doses to about 58.2 µM), hits mostly inhibitors; 360,000 compounds, 0.2% hits; further: nearly all actives have a fitted effect of over 45% in size
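AMA1 (3D7) with his tag at 25 nM final met compounds first, then biotinylated RON2 peptide at 25 nM; detection used donor plus acceptor beads, 10 µg/mL apiece, read by AlphaScreen after 30 min at room temperature.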
Pf growth 96h: P. falciparum growth inhibition at 96 hour, primary screen for plastid delayed-death inhibitors; P. falciparum luciferase reporter growth, 96 h; Potency, µM (top dose mostly 28.7 µM), actives largely listed as inhibitors; 320,000 compounds, 6.9% hits
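Two-generation exposure (96 h) targets delayed-death phenotype. Reporter parasites carrying integrated firefly luciferase, in red cells at 2% hematocrit and 0.05% parasitemia final, kept at 37 C, 5% CO2; luminescence loss indicates inhibition.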
Large screens that a line does not name were inactive. Unless noted, the call rests on the fitted dose curve; in most records, active means well fitted curve in the direction sought with a large enough effect; inconclusive means small, poorly fitted or top-dose-only effect, or another doubt; inactive means no such curve, though single readings can be large; an effect the other way counts as inactive or inconclusive.

COc1ccc(N2CCN(C(=O)CCS(=O)(=O)c3ccc4c(c3)NC(=O)C(C)S4)CC2)cc1 (stereo not drawn)	HCV inh inconclusive, Pf growth 48h inconclusive, Pf growth 96h 9.3µM
Nc1ccccc1SCc1ccccc1	Shiga toxin inh 89, CHX counter 72
Cc1ccc(S(=O)(=O)Cc2nc(-c3ccc(C(=O)NCc4ccccc4F)cc3)oc2C)cc1	none (no result: HCV inh, Pf growth 48h, AMA1 RON2 block, Pf growth 96h)
O/N=C/c1cc(Br)cc(Br)c1OCc1ccccc1	none
CCOCCOC(=O)C1=C(C)Nc2ccc(C)cc2S1	CHX counter 21.8, Pf growth 48h inconclusive
O=C(Cc1ccc(Br)cc1)N/N=C/c1ccc(-c2cccc(C(=O)O)c2)o1	Shiga toxin inh 102, CHX counter 31
Cc1c(C(=O)N(C)Cc2ccc(F)cc2)sc(=O)n1Cc1ccc(Cl)c(Cl)c1	none (no result: HCV inh, Shiga toxin inh, CHX counter, Pf growth 48h, Pf growth 96h)
Cc1ccc(CNCCCn2cnc3c(OCc4ccccc4)ncnc32)o1	none (no result: Shiga toxin inh, CHX counter, Pf growth 48h, Pf growth 96h)
COc1ccc2c3c(cccc13)N(C)N=C2C	HCV inh inconclusive, Pf growth 48h 10µM
CCC1(C)Cc2nc3[nH]c(=S)n(-c4ccccc4)c(=O)c3cc2CO1 (stereo not drawn)	Pf growth 96h 7.38µM
Clc1ccc2nc(-c3cccc(SC4CCCCC4)c3)c(NCc3ccccc3)n2c1	Pf growth 48h 4.15µM, Pf growth 96h 3.7µM (no result: Shiga toxin inh, CHX counter)
CC1CCCN(c2ccc(C(=O)NCc3ccccc3)cn2)C1 (stereo not drawn)	Shiga toxin inh 104, CHX counter 31, Pf growth 96h inconclusive
CCOc1ccc(NC(=O)CN(C)C(=O)C2CCN(C(=O)c3ccc(Cl)cc3)CC2)cc1OCC	Pf growth 48h inconclusive (no result: Shiga toxin inh, CHX counter)
Clc1ccccc1-c1csc(Nc2cccnc2)n1	Shiga toxin inh 53, CHX counter 26, Pf growth 48h inconclusive
Cc1nc(C)c(C(=O)Nc2ccc(Oc3ccccc3)cc2)o1	HCV inh inconclusive, Shiga toxin inh 25.2, CHX counter 25.6 (no result: Pf growth 96h)
CC(C)C(c1nnnn1Cc1ccco1)N1CCN(c2cccc(Cl)c2)CC1 (stereo not drawn)	none
CCn1c(=O)cc(C(=O)OC)sc1=Nc1ccc(F)c(F)c1	HCV inh 13µM (no result: Pf growth 48h)
O=[N+]([O-])c1ccc(C23CC4CC(CC(O)(C4)C2)C3)cc1	Shiga toxin inh 63, CHX counter 39 (no result: HCV inh, AMA1 RON2 block)
CCc1ccc(NC(=O)N2CCN(C(=O)C3CCCO3)CC2)cc1 (stereo not drawn)	none
CCOc1ccc(C(C)NC(=O)c2ccccc2OCc2c(C)noc2C)cc1OCC (stereo not drawn)	Pf growth 48h inconclusive, Pf growth 96h 6.57µM (no result: HCV inh)
C[C@@H]1C(=O)NC2=Nc3cccc(Cl)c3CN21	none (no result: HCV inh, Shiga toxin inh, CHX counter, AMA1 RON2 block)
O=C(CCC1CCCC1)NCc1ccccn1	Pf growth 48h inconclusive
CCOC(=O)c1cnc2c(N=Nc3ccccc3)c(N)nn2c1N	CHX counter 41
c1ccc(-c2noc(-c3cccnc3)n2)cc1	Shiga toxin inh 99, CHX counter 33, Pf growth 96h 12µM
CCOC(=O)C1=CCC(c2ccccc2Cl)N(S(=O)(=O)c2ccc(C)cc2)C1 (stereo not drawn)	none (no result: HCV inh, Shiga toxin inh, CHX counter, Pf growth 48h, Pf growth 96h)
CNC(=O)c1cc2ccccc2o1	none
CCOC(=O)c1cc(C)n(Cc2ccc(OCC)c(OC)c2)c1C	HCV inh 11µM, Pf growth 48h 1.7µM (no result: Pf growth 96h)
O=c1[nH]ncc2c3ccccc3n(Cc3ccc(F)cc3)c12	Pf growth 48h 3.3µM

High-throughput results as filed in PubChem.
